Records with an inconclusive call do not appear. Activity calls are given as the source filed them. Unless noted, the call rests on the fitted dose curve; in most records, active means well fitted curve in the direction sought with a large enough effect; inconclusive means small, poorly fitted or top-dose-only effect, or another doubt; inactive means no such curve, though single readings can be large; an effect the other way counts as inactive or inconclusive.
How the values were obtained:
[1] = target: Lysosomal acid glucosylceramidase (Homo sapiens) (UniProt P04062); test: Glucocerebrosidase-p2 (AID 348; in the data active means potency below about 10 µM; further: potency means the concentration at half of the fitted maximal effect); settings: purified GBA, blue fluorogenic substrate, 40 min
Lysosomal acid glucosylceramidase (Homo sapiens), sequence (P04062 whole entry, looked up): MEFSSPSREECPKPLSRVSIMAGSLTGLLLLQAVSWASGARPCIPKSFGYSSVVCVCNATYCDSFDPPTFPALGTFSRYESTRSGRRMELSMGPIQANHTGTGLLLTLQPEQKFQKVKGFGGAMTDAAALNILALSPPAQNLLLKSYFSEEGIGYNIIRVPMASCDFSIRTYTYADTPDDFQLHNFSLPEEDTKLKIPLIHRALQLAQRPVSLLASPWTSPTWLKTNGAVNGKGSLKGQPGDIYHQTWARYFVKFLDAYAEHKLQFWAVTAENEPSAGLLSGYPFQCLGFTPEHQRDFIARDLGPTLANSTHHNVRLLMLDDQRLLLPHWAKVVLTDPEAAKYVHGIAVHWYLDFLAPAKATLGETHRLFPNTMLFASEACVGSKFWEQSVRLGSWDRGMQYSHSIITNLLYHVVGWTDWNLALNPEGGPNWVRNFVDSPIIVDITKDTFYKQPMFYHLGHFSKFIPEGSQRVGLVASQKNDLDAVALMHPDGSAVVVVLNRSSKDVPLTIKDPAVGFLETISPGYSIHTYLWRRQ
Outline: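 Normal human glucocerebrosidase (0.2 nM) with blue fluorogenic substrate (80 uM final) in citrate/phosphate pH 5.9 with 10mM sodium taurocholate, 0.01% tween-20; 40 min RT, NaOH/glycine stop; fluorescence Ex 365/Em 440; AC50 from a titration from 0.6 nM upwards.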

[2] = AP1 Signaling Pathway (AID 357; active means well fitted curve in either direction with a large enough effect, not every such curve was filed as active;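 further: ME-180 reporter cells stimulated with EGF at its EC50 level; on the % scale 0 is the no-effect control and ±100 the full control effect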); settings: ME-180 AP-1-bla reporter, EGF-induced, beta-lactamase ratio, 5 h; at 7.69 µM (top of the series) unless noted
Outline: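 Modulation of EGF-driven AP-1 transcription was assessed with a beta-lactamase reporter in ME-180 cells. Compound and EC50 EGF were co-incubated 5 hours at 37 °C before 2.5-hour CCF4 loading at room temperature and dual-emission reading.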

[3] = target: Cytochrome P450 1A2 (Homo sapiens) (UniProt P05177); test: p450-cyp1a2 (AID 410; calls by dose curve; further: potency means the concentration at half of the fitted maximal effect); settings: recombinant CYP1A2, luciferin-ME demethylation, luminescence; series mostly up to 57 µM
Cytochrome P450 1A2 (Homo sapiens), sequence (P05177 whole entry, looked up): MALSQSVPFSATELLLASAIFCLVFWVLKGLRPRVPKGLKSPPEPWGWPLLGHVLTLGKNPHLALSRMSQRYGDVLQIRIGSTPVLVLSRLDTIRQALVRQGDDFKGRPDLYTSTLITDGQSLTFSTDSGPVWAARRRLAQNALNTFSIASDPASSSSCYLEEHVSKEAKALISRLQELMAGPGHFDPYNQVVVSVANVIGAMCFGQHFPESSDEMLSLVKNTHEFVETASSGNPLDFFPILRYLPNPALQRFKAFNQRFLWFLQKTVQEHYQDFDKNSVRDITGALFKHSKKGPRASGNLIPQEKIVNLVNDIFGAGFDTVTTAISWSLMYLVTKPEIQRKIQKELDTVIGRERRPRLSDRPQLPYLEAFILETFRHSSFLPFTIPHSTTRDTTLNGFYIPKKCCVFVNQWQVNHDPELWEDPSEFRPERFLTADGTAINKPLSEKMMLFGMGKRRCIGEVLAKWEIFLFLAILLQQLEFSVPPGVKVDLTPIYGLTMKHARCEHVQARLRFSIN
Outline: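 20nM CYP1A2, 100uM Luciferin-ME (=Km), 100mM KPO4; cpd 10 min RT; +NADPH regen, 60 min RT; stop/detect 20 min; luminescence. Normalized to furafylline 57 uM = full inhibition.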

[4] = NFAT Signaling Pathway (AID 444; active means well fitted curve in either direction with a large enough effect, not every such curve was filed as active;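 further: carbachol stimulus at about its EC50 of 1 µM final; on the % scale 0 is the no-effect control and ±100 the full control effect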); settings: Jurkat NFAT-bla M1, carbachol, beta-lactamase ratio, 5 h; at 7.69 µM (top of the series) unless noted
Outline: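 Read-out: CCF4 FRET ratio (460 nm/530 nm) after 1 h RT dye loading, used for %activity and AC50 from titration series. Cells: Jurkat NFAT-β-lactamase/M1 line, treated with compound plus 1 uM carbachol for 5 h, 37 °C.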

[5] = Stat Signaling Pathway (AID 446; active means well fitted curve in either direction with a large enough effect, not every such curve was filed as active;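 further: ME-180 cervical cancer cells given 40 pM IL-6 alongside compound; SIE-controlled beta-lactamase reporter measured as 460/530 nm FRET emission ratio; on the % scale 0 is the no-effect control and ±100 the full control effect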); settings: ME-180 (cervical carcinoma) SIE beta-lactamase reporter, IL-6 stimulated, 5 h; at 7.69 µM (top of the series) unless noted
Outline: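 Normalization used AC90 stimulation (300 pM IL-6) and AC90 inhibition (125 nM pan-JAK inhibitor at 40 pM IL-6). The underlying signal is SIE-driven beta-lactamase in ME-180 cells after 5 h IL-6 exposure with compound.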

[6] = target: Glucocorticoid receptor (Homo sapiens) (UniProt P04150); test: GR-GFP Redistribution (AID 450;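 active means compounds whose dose series gives a full or clear partial fitted curve of increased nuclear translocation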; further: potency means the concentration at half of the fitted maximal effect); settings: U2OS GR-GFP nuclear translocation, laser cytometry, 2 h
Glucocorticoid receptor (Homo sapiens), sequence (P04150 whole entry, looked up, the tested form may be a part): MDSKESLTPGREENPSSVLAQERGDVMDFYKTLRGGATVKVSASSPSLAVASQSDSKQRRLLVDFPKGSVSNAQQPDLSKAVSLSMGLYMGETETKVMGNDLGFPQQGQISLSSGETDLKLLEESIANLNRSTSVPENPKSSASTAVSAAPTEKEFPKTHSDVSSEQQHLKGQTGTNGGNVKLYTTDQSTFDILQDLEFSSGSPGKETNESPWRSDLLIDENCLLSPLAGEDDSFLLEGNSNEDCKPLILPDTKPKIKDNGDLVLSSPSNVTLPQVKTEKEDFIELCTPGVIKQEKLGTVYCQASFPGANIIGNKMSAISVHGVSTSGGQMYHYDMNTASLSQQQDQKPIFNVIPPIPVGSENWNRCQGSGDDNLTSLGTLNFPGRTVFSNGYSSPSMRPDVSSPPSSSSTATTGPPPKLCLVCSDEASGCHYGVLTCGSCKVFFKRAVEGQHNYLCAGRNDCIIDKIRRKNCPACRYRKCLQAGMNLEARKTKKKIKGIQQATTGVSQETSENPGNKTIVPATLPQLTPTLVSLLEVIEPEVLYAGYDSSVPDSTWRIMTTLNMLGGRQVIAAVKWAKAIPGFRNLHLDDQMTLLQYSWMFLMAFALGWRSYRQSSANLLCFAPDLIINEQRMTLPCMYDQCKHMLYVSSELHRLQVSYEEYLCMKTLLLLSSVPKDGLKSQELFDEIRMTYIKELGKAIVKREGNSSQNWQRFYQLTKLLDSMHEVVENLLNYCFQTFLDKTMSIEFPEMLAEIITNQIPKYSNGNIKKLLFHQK

[7] = target: Glucocorticoid receptor (Homo sapiens) (UniProt P04150); test: GR-EFC Redistribution (AID 451; calls by dose curve; further: potency means the concentration at half of the fitted maximal effect); settings: CHO-K1 GR-EFC translocation, beta-gal luminescence, 2 h
Outline: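 Translocation of GR-ED fusion to nuclear EA restores b-gal, read by luminescence after 1 h room-temperature detection. Engineered CHO-K1 biosensor cells, 1,000/well, exposed 2 h at 37 C to titrations up to 46 uM final.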

[8] = target: Mitogen-activated protein kinase 10 (Mus musculus) (UniProt Q61831); test: JNK3 AlphaScreen Assay (AID 530; active means well fitted curve in either direction with a large enough effect, not every such curve was filed as active;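 further: kinase came from lysate of stimulated human HepG2 cells; signal reports phosphorylation of biotinylated GST-cJun 1-79 at Ser73 with 10 µM ATP; on the % scale 0 is the no-effect control and ±100 the full control effect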); settings: JNK3 lysate, c-Jun phosphorylation; series mostly up to 57.1 µM
Outline: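 Kinase buffer: 20 mM Tris-HCl pH 7.6, 10 mM MgCl2, 1 mM DTT, 0.1 mM Na3VO4, 0.01% Tween-20; ATP 10 uM. Substrate biotin-GST-cJun(1-79), enzyme from activated HepG2 lysates. Detection by Ser73 phospho-antibody AlphaScreen.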

[9] = target: 3',5'-cyclic-AMP phosphodiesterase 4B (Homo sapiens) (UniProt Q07343); test: qHTS Assay for Inhibitors of PDE-IV (AID 607; active means well fitted activation curve with a large enough effect in the main read-out, with a control signal flat, not every such curve was filed as active; further: % of control where 0% means no effect); settings: HEK293 ACTOne CNG channel cells, membrane potential fluorescence; series mostly up to 22.9 µM
3',5'-cyclic-AMP phosphodiesterase 4B (Homo sapiens), sequence (Q07343 whole entry, looked up): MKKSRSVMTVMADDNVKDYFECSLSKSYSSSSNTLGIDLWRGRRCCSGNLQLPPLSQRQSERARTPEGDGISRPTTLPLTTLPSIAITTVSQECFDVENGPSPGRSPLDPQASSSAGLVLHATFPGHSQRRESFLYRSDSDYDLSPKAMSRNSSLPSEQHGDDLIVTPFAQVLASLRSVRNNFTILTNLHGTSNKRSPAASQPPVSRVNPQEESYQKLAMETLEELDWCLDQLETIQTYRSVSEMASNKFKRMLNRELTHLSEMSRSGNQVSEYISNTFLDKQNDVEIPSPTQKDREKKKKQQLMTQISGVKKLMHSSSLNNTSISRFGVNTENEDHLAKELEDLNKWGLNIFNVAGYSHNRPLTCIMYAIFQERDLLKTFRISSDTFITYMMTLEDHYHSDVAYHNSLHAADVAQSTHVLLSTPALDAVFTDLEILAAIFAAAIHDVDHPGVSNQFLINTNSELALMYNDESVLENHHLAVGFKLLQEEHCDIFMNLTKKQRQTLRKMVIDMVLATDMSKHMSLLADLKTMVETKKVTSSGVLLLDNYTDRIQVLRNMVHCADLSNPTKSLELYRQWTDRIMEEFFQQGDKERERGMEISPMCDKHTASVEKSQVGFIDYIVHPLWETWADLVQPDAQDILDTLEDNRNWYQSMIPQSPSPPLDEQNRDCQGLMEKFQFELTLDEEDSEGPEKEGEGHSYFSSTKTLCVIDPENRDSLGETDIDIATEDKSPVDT
Outline: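 HEK293 ACTOne cells with CNG channel (1000/well), endogenous PDE4; membrane potential dye, compounds up to 22.9 uM final. Fluorescence Ex 535/Em 590; RO 20-1724 (100 uM final) as reference.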

[10] = qHTS Assay for Lipid Storage Modulators (AID 1519; calls by dose curve); settings: Drosophila S3 cells, BODIPY lipid droplet/cell ratio, laser cytometry, cells loaded with oleic acid; for activity change, negative = inhibition: at 57.5 µM (top of the series)
Outline: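 Cells seeded at 5,000 per well were treated with compounds over a concentration series and loaded with oleic acid (400 uM, as added). Lipid droplet fluorescence (488 nm excitation, 500-530 nm channel) was read by laser-scanning cytometry and normalized to 20 uM Triacsin C.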

[11] = target: Dual specificity protein kinase CLK4 (Homo sapiens) (UniProt Q9HAZ1); test: qHTS Assay for Inhibitors of CDC-like Kinase 4 (Kinase-Glo Assay) (AID 1770); settings: recombinant Clk4, Kinase-Glo ATP depletion luminescence; series mostly up to 66.7 µM; further: nearly all actives have a fitted effect of over 65% in size; further: potency means the concentration at half of the fitted maximal effect
Dual specificity protein kinase CLK4 (Homo sapiens), sequence (Q9HAZ1 whole entry, looked up): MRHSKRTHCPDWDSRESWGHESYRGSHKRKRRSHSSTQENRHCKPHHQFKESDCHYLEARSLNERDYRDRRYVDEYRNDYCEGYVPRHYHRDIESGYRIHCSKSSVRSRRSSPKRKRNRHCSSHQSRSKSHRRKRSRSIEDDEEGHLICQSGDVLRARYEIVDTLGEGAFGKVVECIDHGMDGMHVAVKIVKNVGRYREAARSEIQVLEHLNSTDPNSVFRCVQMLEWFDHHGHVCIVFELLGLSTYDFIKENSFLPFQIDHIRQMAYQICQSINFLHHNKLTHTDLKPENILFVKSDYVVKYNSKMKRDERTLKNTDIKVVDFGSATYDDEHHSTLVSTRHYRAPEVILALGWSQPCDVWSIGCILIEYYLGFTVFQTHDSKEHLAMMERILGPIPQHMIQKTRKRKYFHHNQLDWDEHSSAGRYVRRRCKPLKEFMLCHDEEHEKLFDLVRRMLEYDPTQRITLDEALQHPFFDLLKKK
Outline: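 Recombinant human Clk4 (25 nM) phosphorylated RS repeat peptide (100 uM) with 1 uM ATP in Tris pH 7.5/MgCl2/EGTA/DTT/Triton buffer for 4.5 h at room temperature. Residual ATP was quantified by Kinase-Glo luciferase luminescence.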

[12] = target: Dual specificity protein kinase CLK4 (Homo sapiens) (UniProt Q9HAZ1); test: qHTS Assay for Inhibitors of CDC-like Kinase 4 (ADP-Glo Assay) (AID 1771); settings: recombinant CLK4, ADP-Glo luminescence; series mostly up to 80 µM; further: nearly all actives have a fitted effect of over 70% in size; further: potency means the concentration at half of the fitted maximal effect
Outline: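 25 nM Clk4, 100 uM RS peptide, 1 uM ATP (final); 2 mM MgCl2, 0.5 mM EGTA, 2.5 mM DTT, 0.01% Triton X-100; 1 hr RT. ADP-Glo readout: ATP depletion 45 min, conversion/luciferase 30 min, luminescence.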

[13] = target: Ubiquitin carboxyl-terminal hydrolase 1 (Homo sapiens) (UniProt O94782); test: Inhibitors of USP1/UAF1: Pilot qHTS (AID 504865); settings: purified USP1/UAF1, Ub-rhodamine cleavage fluorescence; series mostly up to 54.9 µM;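 further: rhodamine fluorescence freed from ubiquitin-rhodamine substrate followed over time; top concentration of the series differs between compounds; on the % scale 0 is the no-effect control and ±100 the full control effect; nearly all actives have a fitted effect of over 35% in size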
Ubiquitin carboxyl-terminal hydrolase 1 (Homo sapiens), sequence (O94782 whole entry, looked up): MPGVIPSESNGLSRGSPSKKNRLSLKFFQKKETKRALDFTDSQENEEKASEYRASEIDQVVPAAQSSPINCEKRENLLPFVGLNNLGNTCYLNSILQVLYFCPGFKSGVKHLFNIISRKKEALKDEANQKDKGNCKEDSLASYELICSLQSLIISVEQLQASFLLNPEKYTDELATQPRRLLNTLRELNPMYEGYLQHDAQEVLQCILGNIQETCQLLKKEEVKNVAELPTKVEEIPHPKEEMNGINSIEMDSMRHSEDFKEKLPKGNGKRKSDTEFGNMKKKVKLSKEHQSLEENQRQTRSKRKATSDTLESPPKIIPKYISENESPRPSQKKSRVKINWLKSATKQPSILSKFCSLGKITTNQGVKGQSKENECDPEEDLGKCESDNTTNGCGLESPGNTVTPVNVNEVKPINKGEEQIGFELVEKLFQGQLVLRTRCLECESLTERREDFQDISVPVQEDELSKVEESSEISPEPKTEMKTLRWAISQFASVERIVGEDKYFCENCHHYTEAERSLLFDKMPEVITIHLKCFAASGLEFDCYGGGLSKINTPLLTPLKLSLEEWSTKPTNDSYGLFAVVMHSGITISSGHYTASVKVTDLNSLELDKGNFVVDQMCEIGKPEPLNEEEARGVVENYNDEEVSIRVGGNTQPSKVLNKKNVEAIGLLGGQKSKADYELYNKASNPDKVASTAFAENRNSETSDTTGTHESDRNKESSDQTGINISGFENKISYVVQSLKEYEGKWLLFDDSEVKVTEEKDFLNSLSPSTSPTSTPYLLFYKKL
Outline: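 USP1/UAF1 complex (1nM) preincubated with compound 15 min at room temperature, then Ub-Rho substrate (150nM final) added. Fluorescence read kinetically at 480/540 nm, 6 reads every 60 seconds. Buffer: 50mM HEPES pH 7.8, 0.5mM EDTA, 0.1 mg/ml BSA, 1mM TCEP, 0.01% Tween-20.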

[14] = Primary qHTS for small molecule stabilizers of the endoplasmic reticulum resident proteome: Secreted ER Calcium Modulated Protein (SERCaMP) assay (AID 1508630); settings: SH-SY5Y GLuc-SERCaMP (Gaussia luciferase released on ER calcium loss) secretion, thapsigargin, luminescence; series mostly up to 38.4 µM; further: on the % scale 0 is the no-effect control and ±100 the full control effect
Outline: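 The SH-SY5Y reporter protocol was run at 3 concentrations up to 38.3 uM (primary) or 11 concentrations (follow-up): 16 h compound, 100 nM thapsigargin for 4 h, then extracellular luciferase luminescence.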

[15] = target: Dual specificity protein kinase CLK4 (Homo sapiens) (UniProt Q9HAZ1); test: qHTS Assay for Inhibitors of CDC-like Kinase 4 (ADP-FP Assay) (AID 1795); settings: Transcreener ADP fluorescence polarization; series mostly up to 50 µM; further: on the % scale 0 is the no-effect control and ±100 the full control effect; nearly all actives have a fitted effect of over 60% in size
Outline: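 Recombinant human Clk4 (6.25 nM) phosphorylated RS repeat peptide (100 uM) with 1 uM ATP in Tris pH 7.5/MgCl2/EGTA/DTT/Triton buffer for one hour. ADP was quantified by Transcreener competitive fluorescence polarization against an ADP calibration curve.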

[16] = target: Cytochrome P450 3A4 (Homo sapiens) (UniProt P08684); test: qHTS Assay for Inhibitors and Substrates of Cytochrome P450 3A4 (AID 884); settings: recombinant CYP3A4, Luciferin-PPXE luminescence; series mostly up to 57.1 µM; further: potency means the concentration at half of the fitted maximal effect; nearly all actives have a fitted effect of over 50% in size
Cytochrome P450 3A4 (Homo sapiens), sequence (P08684 whole entry, looked up): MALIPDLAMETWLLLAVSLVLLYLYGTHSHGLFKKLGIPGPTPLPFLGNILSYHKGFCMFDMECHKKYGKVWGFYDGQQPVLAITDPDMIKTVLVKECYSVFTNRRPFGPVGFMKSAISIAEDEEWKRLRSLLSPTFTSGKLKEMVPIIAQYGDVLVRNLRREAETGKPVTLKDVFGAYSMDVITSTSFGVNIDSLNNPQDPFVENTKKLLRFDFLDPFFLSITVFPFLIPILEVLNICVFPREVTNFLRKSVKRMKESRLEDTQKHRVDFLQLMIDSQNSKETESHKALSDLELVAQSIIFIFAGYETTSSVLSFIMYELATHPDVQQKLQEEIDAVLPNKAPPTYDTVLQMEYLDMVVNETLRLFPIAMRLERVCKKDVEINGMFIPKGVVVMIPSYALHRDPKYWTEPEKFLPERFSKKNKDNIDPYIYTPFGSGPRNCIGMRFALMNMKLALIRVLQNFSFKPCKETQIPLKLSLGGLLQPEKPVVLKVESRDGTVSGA
Outline: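 Luminescent readout of luciferin produced by CYP3A4 (20 nM) dealkylation of Luciferin-PPXE, 25 uM (its KM). NADPH-driven reaction ran 60 min at RT after 10 min compound preincubation; data scaled to 57 uM ketoconazole as 100% inhibition.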

[17] = target: Cytochrome P450 3A4 (Homo sapiens) (UniProt P08684); test: qHTS Assay for Activators of Cytochrome P450 3A4 (AID 885); settings: recombinant CYP3A4, Luciferin-PPXE luminescence, 60 min; series mostly up to 57.1 µM; further: nearly all actives have a fitted effect of over 65% in size
Outline: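 Human CYP3A4 dealkylates Luciferin-PPXE to luciferin, which luciferase detection converts to light. Substrate was at its KM (25uM), buffer 200mM KPO4, reaction 60 min at RT.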

[18] = measured here: cell count channel max response
[19] = measured here: lipid channel max response

CN(C)c1ncc2nc(-c3ccc(F)cc3)c(=O)n(C)c2n1
18.3%: max response [10, 18]
active: Potency [3] 1.58 µM
inactive: Potency [1] > 11.4 µM | activity change, negative = inhibition [2] -9.27% | activity change, negative = inhibition [4] 2.27% | activity, negative = inhibition [5] -9.34% | Potency [6] > 9.22 µM | Potency [7] > 46 µM | outcome [8] | Potency [9] | activity change, negative = inhibition [10] 8.24% | Potency [11] | Potency [12] | Potency [13] | Potency [14]
28.6%: max response [10, 19]

COc1ncc2nc(-c3cc(F)cc(F)c3)c(=O)n(C)c2n1
28.7%: max response [10, 19]
active: Potency [3] 2 µM
inactive: Potency [1] > 11.4 µM | activity change, negative = inhibition [2] -19.2% | activity change, negative = inhibition [4] -1.78% | activity, negative = inhibition [5] -3.71% | Potency [6] > 9.22 µM | Potency [7] > 46 µM | outcome [8] | Potency [9] | activity change, negative = inhibition [10] 5.28% | Potency [11] | Potency [12] | Potency [13] | Potency [14]
24.3%: max response [10, 18]

CN(C)Cc1ccccc1-c1nc(NC2CCNCC2)c2ccccc2n1
8.01%: max response [10, 18]
7.24%: max response [10, 19]
inactive: activity change, negative = inhibition [2] 24.8% | activity change, negative = inhibition [4] -15% | Potency [6] > 46 µM | Potency [7] > 46 µM | outcome [8] | Potency [9] | activity change, negative = inhibition [10] 2.42% | Potency [11] | Potency [12] | Potency [15] | Potency [13] | Potency [14]

Cc1cccc(CNc2cc(-c3c(C)noc3C)ncn2)c1
active: Potency [3] 1 µM | Potency [16] 5.01 µM | Potency [11] 15.8 µM | Potency [12] 15.8 µM
inactive: Potency [1] > 11.4 µM | activity change, negative = inhibition [2] -5.03% | activity change, negative = inhibition [4] -10.8% | activity, negative = inhibition [5] -4.88% | Potency [6] > 46 µM | Potency [7] > 46 µM | outcome [8] | Potency [9] | Potency [17] | activity change, negative = inhibition [10] 8.24% | Potency [13] | Potency [14]
14.9%: max response [10, 18]
22%: max response [10, 19]

CN1CCN(c2ccnc(-c3ccoc3)n2)CC1
20.2%: max response [10, 18] | max response [10, 19]
active: Potency [3] 12.6 µM
inactive: activity change, negative = inhibition [2] 21.7% | activity change, negative = inhibition [4] -15.5% | activity, negative = inhibition [5] 11.2% | Potency [7] > 46 µM | outcome [8] | Potency [9] | activity change, negative = inhibition [10] 0.402% | Potency [11] | Potency [12] | Potency [15] | Potency [13] | Potency [14]

COc1ccc(Oc2ncc3nc(-c4ccc(OC)cc4)c(=O)n(C)c3n2)cc1
-5.13%: max response [10, 18]
active: Potency [3] 3.16 µM
inactive: activity change, negative = inhibition [2] -7.57% | activity change, negative = inhibition [4] -4.34% | activity, negative = inhibition [5] -16.5% | Potency [6] > 9.22 µM | Potency [7] > 46 µM | outcome [8] | Potency [9] | Potency [17] | activity change, negative = inhibition [10] 2.79% | Potency [11] | Potency [12] | Potency [15] | Potency [13] | Potency [14]
-2.18%: max response [10, 19]

From PubChem BioAssay (NCATS)
